Measurements published in PMC7862700, “An all-to-all approach to the identification of sequence-specific readers for epigenetic DNA modifications on cytosine”.

Legend:
Assay in all cases: DAPPL (digital affinity profiling via proximity ligation, sequencing); 10 mM Tris-HCl pH 7.5, 50 mM NaCl, 1 mM DTT, 4% glycerol, room temperature, 30 min; GST-TFs on glutathione beads, 16-mer random dsDNA library, 0.1% formaldehyde crosslink after washing; high values mean tight binding
Conditions in all cases: protein: recombinant; tags: N-terminal GST; dsDNA, one strand shown
[1] = target: T1, FLI1 (Homo sapiens, UniProt Q01543 1-452)
T1 sequence: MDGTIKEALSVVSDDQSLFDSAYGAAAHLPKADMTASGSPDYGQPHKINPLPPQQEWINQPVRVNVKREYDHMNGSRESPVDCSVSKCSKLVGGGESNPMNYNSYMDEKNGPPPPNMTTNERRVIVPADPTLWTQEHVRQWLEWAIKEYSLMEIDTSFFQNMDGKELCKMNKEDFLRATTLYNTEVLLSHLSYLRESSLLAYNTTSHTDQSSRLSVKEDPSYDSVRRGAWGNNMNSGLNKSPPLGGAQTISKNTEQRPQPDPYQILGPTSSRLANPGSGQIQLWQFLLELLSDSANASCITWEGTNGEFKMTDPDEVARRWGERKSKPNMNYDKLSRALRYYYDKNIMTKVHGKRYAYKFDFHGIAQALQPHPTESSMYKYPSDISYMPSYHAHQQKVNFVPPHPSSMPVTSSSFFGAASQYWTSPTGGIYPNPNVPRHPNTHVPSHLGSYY
Summary of the method: (§1)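 Sequencing on an Illumina NextSeq500 followed washing, crosslinking with 0.1% formaldehyde, proximity ligation (BsaI/T4 ligase, 1 h, 37 °C) and PCR amplification of pools that had been incubated for 30 min at room temperature with 200 nmole of a random double-stranded 16-mer DNA library in Tris/NaCl/DTT/glycerol buffer. Each pool held DNA-barcoded human transcription factors, expressed in yeast as GST fusions and captured on glutathione beads, plus a tag-only sample. Binding signal is a hexamer's read frequency for a factor divided by its frequency in the tag-only sample.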

[2] = target: T2, ELK1 (Homo sapiens, UniProt P19419 1-428)
T2 sequence: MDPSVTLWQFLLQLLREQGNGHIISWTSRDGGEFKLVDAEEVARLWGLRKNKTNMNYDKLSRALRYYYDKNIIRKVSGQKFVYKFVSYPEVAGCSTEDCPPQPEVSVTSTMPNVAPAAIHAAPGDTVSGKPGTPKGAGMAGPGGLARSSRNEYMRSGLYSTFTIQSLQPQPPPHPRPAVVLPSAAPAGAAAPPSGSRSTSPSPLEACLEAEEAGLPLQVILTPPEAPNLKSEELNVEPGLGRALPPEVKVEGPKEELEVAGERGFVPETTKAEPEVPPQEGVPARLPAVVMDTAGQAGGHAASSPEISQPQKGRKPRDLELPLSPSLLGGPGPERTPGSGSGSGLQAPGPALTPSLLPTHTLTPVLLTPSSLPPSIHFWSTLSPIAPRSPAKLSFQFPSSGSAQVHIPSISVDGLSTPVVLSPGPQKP
Summary of the method: as §1

[3] = target: T3, GABPA (Homo sapiens, UniProt Q06546 1-454)
T3 sequence: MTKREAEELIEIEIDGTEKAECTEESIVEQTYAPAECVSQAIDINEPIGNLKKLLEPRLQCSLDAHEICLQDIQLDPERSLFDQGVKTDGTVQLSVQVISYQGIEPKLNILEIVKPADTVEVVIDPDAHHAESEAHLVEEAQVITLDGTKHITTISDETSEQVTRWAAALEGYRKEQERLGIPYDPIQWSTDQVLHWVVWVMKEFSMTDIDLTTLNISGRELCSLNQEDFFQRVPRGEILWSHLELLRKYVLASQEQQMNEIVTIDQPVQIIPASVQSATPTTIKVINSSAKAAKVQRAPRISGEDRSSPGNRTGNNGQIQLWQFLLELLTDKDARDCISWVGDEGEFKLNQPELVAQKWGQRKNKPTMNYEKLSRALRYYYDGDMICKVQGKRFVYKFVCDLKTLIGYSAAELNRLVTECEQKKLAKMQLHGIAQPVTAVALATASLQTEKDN
Summary of the method: as §1

[4] = target: T4, ERG (Homo sapiens, UniProt P11308 1-479)
T4 sequence: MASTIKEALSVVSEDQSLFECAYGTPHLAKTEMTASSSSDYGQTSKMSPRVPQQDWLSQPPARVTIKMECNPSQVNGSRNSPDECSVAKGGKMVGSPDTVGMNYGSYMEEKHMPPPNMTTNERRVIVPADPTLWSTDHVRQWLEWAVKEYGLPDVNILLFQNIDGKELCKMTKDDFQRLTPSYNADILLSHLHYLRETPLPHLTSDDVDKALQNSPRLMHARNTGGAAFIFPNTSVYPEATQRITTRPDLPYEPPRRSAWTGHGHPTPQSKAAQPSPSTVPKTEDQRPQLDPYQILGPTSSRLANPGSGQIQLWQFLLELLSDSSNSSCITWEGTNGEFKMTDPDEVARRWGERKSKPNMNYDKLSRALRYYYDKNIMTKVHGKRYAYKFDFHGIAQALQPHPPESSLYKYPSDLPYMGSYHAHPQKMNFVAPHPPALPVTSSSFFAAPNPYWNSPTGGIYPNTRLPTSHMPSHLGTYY
Summary of the method: as §1

[5] = target: ELF1 (Homo sapiens, UniProt P32519 1-619)
Chain of ELF1 (P32519 whole entry): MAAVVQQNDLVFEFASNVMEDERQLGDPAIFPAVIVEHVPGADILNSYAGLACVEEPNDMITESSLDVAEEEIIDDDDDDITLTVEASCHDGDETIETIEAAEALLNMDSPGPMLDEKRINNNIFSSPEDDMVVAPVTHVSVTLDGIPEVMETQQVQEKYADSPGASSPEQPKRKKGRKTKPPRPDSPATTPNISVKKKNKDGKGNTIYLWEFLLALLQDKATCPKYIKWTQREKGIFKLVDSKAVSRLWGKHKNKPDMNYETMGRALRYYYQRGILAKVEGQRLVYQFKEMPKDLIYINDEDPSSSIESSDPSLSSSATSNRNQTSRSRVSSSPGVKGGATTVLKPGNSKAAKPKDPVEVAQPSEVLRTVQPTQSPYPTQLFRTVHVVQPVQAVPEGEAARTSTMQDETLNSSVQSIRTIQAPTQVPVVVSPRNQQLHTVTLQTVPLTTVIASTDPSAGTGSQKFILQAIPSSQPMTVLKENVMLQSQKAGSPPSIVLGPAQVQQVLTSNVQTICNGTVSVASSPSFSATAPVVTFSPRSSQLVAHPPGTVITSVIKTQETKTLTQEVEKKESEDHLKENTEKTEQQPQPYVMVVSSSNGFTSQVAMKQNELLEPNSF
Summary of the method: as §1

[6] = target: T5, EHF (Homo sapiens, UniProt Q9NZC4 1-300)
T5 sequence: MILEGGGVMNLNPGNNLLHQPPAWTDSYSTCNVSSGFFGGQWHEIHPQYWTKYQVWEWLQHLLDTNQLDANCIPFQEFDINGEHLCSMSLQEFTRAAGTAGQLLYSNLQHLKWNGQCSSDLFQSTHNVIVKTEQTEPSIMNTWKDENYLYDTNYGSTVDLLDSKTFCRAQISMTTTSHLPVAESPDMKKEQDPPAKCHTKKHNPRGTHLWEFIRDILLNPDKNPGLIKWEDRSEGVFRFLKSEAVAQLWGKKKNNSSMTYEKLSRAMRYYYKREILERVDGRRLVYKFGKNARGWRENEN
Summary of the method: as §1

[7] = target: SPI1 (Homo sapiens, UniProt P17947 1-270)
Summary of the method: as §1

[8] = target: SPIB (Homo sapiens, UniProt Q01892 1-262)
Chain of SPIB (Q01892 whole entry): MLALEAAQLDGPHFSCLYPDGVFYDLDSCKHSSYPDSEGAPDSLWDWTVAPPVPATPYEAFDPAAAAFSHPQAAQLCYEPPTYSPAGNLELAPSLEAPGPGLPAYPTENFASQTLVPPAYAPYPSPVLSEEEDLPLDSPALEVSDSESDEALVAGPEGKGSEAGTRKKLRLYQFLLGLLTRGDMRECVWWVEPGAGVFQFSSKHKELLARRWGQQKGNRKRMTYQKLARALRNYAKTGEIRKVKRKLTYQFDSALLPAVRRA
Summary of the method: as §1

[9] = target: T6, ELK3 (Homo sapiens, UniProt P41970 1-407)
T6 sequence: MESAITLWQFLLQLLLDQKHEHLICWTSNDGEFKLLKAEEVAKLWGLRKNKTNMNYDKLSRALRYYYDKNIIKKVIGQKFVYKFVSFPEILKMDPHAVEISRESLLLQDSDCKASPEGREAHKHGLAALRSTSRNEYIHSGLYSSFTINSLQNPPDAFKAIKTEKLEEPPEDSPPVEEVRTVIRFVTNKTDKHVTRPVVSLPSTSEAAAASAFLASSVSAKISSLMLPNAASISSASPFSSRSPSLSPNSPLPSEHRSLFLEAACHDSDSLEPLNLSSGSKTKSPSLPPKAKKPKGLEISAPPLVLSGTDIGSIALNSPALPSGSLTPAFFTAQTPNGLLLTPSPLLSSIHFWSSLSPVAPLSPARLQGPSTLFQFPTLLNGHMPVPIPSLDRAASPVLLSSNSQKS
Summary of the method: as §1

Sequence: AAGTTA
- binding signal [1]: 1.25 fold enrichment (6-mer frequency, TF over GST control)
- binding signal [2]: 1.26 fold enrichment (6-mer frequency, TF over GST control)
- binding signal [3]: 1.19 fold enrichment (6-mer frequency, TF over GST control)
- binding signal [4]: 1.27 fold enrichment (6-mer frequency, TF over GST control)
- binding signal [5]: 1.27 fold enrichment (6-mer frequency, TF over GST control)
- binding signal [6]: 1.24 fold enrichment (6-mer frequency, TF over GST control)
- binding signal [7]: 1.24 fold enrichment (6-mer frequency, TF over GST control)
- binding signal [8]: 1.12 fold enrichment (6-mer frequency, TF over GST control)
- binding signal [9]: 1.23 fold enrichment (6-mer frequency, TF over GST control)
